Screening data from PubChem BioAssay.
ELG1 repair inh = ELG1-dependent DNA repair inhibition | HEK293T ELG1-luciferase reporter, luminescence, 16 h; DNA damage induced by 5-fluorouridine | Potency, µM (top dose mostly 46.1 µM), without a hit: top-dose activity change, negative = inhibition, hits mostly inhibitors | hit rate 2.3% among 330,000; also: % is scaled to controls: 0 for no effect and ±100 for the full control effect; nearly all actives have a fitted effect of over 55% in size
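DMSO vehicle served as the neutral condition. Each well held 2,000 cells given 5-fluorouridine plus compound; after 16 hr at 37 °C/5% CO2, ONE-Glo was added and luciferase measured 30 min later.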
NPC1 promoter act = activators of NPC1 promoter | AID 485313 | hit rate 2.4% among 320,000 | Potency, µM (doses to about 9.22 µM), for inactives: at the top dose activation, usual class: activators | Huh7 NPC1 promoter luciferase reporter, 24 h; also: % of control where 0% means no effect; nearly all actives have a fitted effect of over 60% in size
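Huh7 cells stably carrying NPC1 promoter–luciferase, plated in Opti-MEM with 10% FBS for 2 h, were exposed to compound in DMSO for 24 h at 37 °C; luciferase reagent was added for 10 min and luminescence read.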
ELG1 genotox = induces genotoxicity in HEK293T cells with luciferase-tagged ELG1 | HEK293T ELG1-luciferase reporter, luminescence, 16 h | Potency, µM (highest dose often 46 µM), for the others: at the top dose activity change, positive = activation, hits mostly activators | AID 504466 | hit rate 1.3% among 330,000; also: % of control where 0% means no effect; nearly all actives have a fitted effect of over 60% in size
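Step 1: seed 2,000 HEK293T ELG1-luciferase cells per well. Step 2: add compound or DMSO, incubate 16 hr at 37 °C. Step 3: ONE-Glo, 30 min at room temperature, read luminescence.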
FLuc counter = inhibits or activates purified firefly luciferase, miR-21 counter-screen; AID 588342; hit rate 6.9% among 360,000; Potency, µM (series often up to 57.5 µM), without a hit: at the top dose activity change, negative = inhibition, hits mostly inhibitors; purified FLuc, Km substrates, luminescence inhibition; P08659;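 also: plate controls were vehicle for no effect and reference inhibitor for full effect; nearly all actives have a fitted effect of over 55% in size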
Target sequence (P08659 whole entry, looked up): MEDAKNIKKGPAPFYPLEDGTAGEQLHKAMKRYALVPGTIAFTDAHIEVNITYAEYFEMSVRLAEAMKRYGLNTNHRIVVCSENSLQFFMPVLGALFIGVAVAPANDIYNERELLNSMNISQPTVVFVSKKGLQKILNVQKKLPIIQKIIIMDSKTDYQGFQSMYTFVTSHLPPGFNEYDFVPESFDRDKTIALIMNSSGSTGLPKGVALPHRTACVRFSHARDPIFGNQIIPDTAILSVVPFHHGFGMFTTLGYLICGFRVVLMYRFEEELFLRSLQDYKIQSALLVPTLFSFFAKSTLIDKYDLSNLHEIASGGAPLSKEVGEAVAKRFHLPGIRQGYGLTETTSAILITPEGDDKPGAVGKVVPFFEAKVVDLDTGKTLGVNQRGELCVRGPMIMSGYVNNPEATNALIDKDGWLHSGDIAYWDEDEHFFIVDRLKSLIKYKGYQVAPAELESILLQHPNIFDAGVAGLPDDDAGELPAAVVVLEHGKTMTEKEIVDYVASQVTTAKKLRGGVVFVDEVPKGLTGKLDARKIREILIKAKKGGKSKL
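Purified P. pyralis luciferase (10nM final) with 10uM D-luciferin and 10uM ATP (Km levels) in 50mM Tris acetate pH 7.5, 10mM Mg acetate, 0.01% Tween-20, 0.05% BSA; qHTS 6-point titration, ~60 µM downward; luminescence read.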
Rab9 prom act = activates the Rab9 promoter. Huh7 Rab9 promoter-luciferase reporter, luminescence, 24 h. Potency, µM (top dose mostly 9.22 µM), inactives show at the top dose activation, negative = inhibition, hits mostly activators. hit rate 2.8% among 320,000. AID 485297; also: % of control where 0% means no effect; nearly all actives have a fitted effect of over 60% in size
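Luciferase signal after 10 min detection reagent at ambient indicates Rab9 promoter upregulation; stably transfected Huh7 cells were treated 24 h with compound in DMSO at 37 °C, 5% CO2.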
SMN2 splice enh = increases expression of the SMN2 splice variant; AID 1458; Potency, µM (highest dose often 46.1 µM), for the others: top-dose activity change, positive = activation, most hits filed as activators; HEK293 SMN2-luciferase splicing reporter, luminescence, 30-36 h; hit rate 2.8% among 210,000; also: % of control where 0% means no effect; nearly all actives have a fitted effect of over 55% in size
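HEK293 cells carry an SMN2 minigene-luciferase reporter in which exon 7 inclusion puts luciferase in frame. Cells were seeded at 2000 cells/well, attached for 10-12 hours, then exposed to compounds for 30-36 hours at 37C before ONE-Glo luminescence.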
The depositor's hits bear a star; ? = inconclusive; / = no result shown; [ ] = dose if it differs, or a comment. An excerpt weighted towards active compounds, which were near 9.2% of everything screened. Calls follow the shape of the dose curve; as a rule, active = well fitted curve in the direction sought with a large enough effect; inconclusive = small, poorly fitted or top-dose-only effect, or another doubt; inactive = no such curve, though single readings can be large; an effect the other way counts as inactive or inconclusive. Potency is read from the fitted curve at half-maximal effect.

SMILES	ELG1 repair inh	NPC1 promoter act	ELG1 genotox	FLuc counter	Rab9 prom act	SMN2 splice enh
Cc1ccc(CCNC(=O)c2c(C)oc3ncnc(N4CCOCC4)c23)cc1	/	/	/	-1.9%	/	/
O=C1C2C3C=CC(CO)(O3)C2C(=O)N1c1ccc(-c2ccccc2)cc1 (stereo not drawn)	?	13.3%	?	19µM*	9.6%	16.8%
CC(C)(C)c1ccc(NC(=O)COC(=O)C2CCCC2)cc1	?	-0.6%	-1.4%	10.7µM*	2.4%	/
O=C(COc1ccccc1[N+](=O)[O-])Nc1ccc(Br)cc1	?	?	?	9.53µM*	3.16µM*	/
CC1CCN(C(=O)CN2C(=O)c3ccccc3S2(=O)=O)CC1	?	3.55µM*	?	-10.1%	2.51µM*	-5.0%
CCCOC(=O)Nc1nc2ccccc2o1	?	2.24µM*	?	13.5µM*	2.51µM*	?
O=C(C1CCC1)N1CCc2cc(S(=O)(=O)N3CCN(c4ccccc4)CC3)ccc21	/	/	/	1.2%	/	-1.6%
COc1cccc(C(=O)N/N=C/c2ccc(Oc3ccc([N+](=O)[O-])cn3)c(OC)c2)c1	-23.0%	2.7%	-4.2%	-15.0%	0.8%	-23.8%
COc1ccc(-c2csc3ncnc(N4CCN(c5ccccc5OC)CC4)c23)cc1	13µM*	-2.5%	-18.3%	2.0%	2.1%	/
Cc1cc(C)n2nc3nc(N4CCCC4)nc(-c4ccccc4)c3c2n1	10.3µM*	-2.5%	-0.4%	0.1%	-3.8%	36.8%
CCOC(=O)c1[nH]c(C)c(CCC(=O)Nc2cc(Cl)c(OC)cc2OC)c1C	/	/	/	-12.5%	/	/
CCn1c(C)cc(/C=C2/SC(=O)N(C(C)C(=O)OC)C2=O)c1C (stereo not drawn)	?	3.16µM*	?	6.01µM*	3.98µM*	/
Cc1cccc(C)c1NC(=O)C1=C(O)c2sccc2N(C)S1(=O)=O	-3.4%	-5.0%	-5.2%	?	-1.1%	-11.0%
Cc1ccc(Cc2nc(-c3cccnc3)no2)cc1	?	14.4%	6.4%	?	7.3%	10.2%
O=C(c1cnc(-c2ccccc2)s1)c1ccc(Cl)cc1Cl	6.4%	-2.1%	-1.0%	?	8.3%	-0.4%
CCCNC(=O)COC(=O)c1ccccc1OCC(=O)Nc1ccc(Br)cc1	14.4%	-4.4%	7.4%	-2.1%	-3.6%	-3.5%
CCc1ccccc1Nc1cc(C(=O)NC(C)c2ccccc2)c2ccccc2n1 (stereo not drawn)	/	/	/	?	/	-15.6%
CN(Cc1ccccc1)C(=O)CCS(=O)(=O)c1ccc2c(c1)NC(=O)CS2	-8.7%	0.8%	-4.4%	2.2%	-3.3%	/
O=C(CCc1ccccc1)Nc1cccc([N+](=O)[O-])c1	-18.9%	7.6%	-1.2%	-14.1%	0.5%	9.4%
COc1ccc(N/C=C\C(=O)c2ccc(Br)cc2)cc1OC	?	?	14.9%	?	?	?
C/C(=N/NC(=O)c1cccs1)c1cccc(N)c1	?	?	?	19µM*	?	/
CCOC(=O)c1c(N)sc(C(N)=O)c1C	7.1%	10.3%	2.9%	-13.7%	1.3%	11.6%
CCc1ccccc1NC(c1nnc(-c2cccc(F)c2)o1)c1ccc(F)cc1Cl (stereo not drawn)	/	/	/	3.6%	/	-3.8%
COC(=O)c1cc(NC(=O)c2ccc(-c3ccc(Cl)cc3Cl)o2)cc(C(=O)OC)c1	/	/	/	3.2%	/	1.9%
O=C(Nc1ccc(F)cc1F)c1cccc(C(=O)Nc2ccc(F)cc2F)n1	16.4µM*	-5.6%	18.3µM*	-1.2%	-7.8%	/
SMILES	ELG1 repair inh	NPC1 promoter act	ELG1 genotox	FLuc counter	Rab9 prom act	SMN2 splice enh
Clc1ccc(Br)cc1-c1nc(-c2ccncc2)no1	?	1.9%	20.6µM*	?	22.0%	?
C=CCn1c(-c2sccc2C)n[nH]c1=S	-2.3%	0.0%	-1.0%	-6.8%	-5.2%	-15.2%
COc1ccc(/C=C/C(=O)NCCSCc2ccco2)cc1	?	-1.2%	2.8%	16.9µM*	-0.8%	6.6%
CC(=O)Nc1cc(-c2nc3ccccc3o2)ccc1Cl	?	14.9%	?	16.9µM*	?	/
CC(=O)c1c(C)[nH]c(C(=O)N2CCN(S(=O)(=O)c3ccc(C)cc3C)CC2)c1C	?	-0.5%	1.0%	-0.4%	-7.1%	/
CCc1cccc(C)c1NC(=O)CN1CCCN(Cc2ccccc2Cl)S1(=O)=O	/	/	/	-9.9%	/	/
O=C(c1ccccc1)c1cccc[n+]1[O-]	3.6%	-3.6%	0.3%	-0.3%	1.9%	/
COc1ccc(NC(=O)c2c(C)oc3ccc(O)c(CN4CCN(C)CC4)c23)cc1Cl	/	/	/	-2.8%	/	-8.1%
COc1ccc(-c2cc(=O)c3c(O)c(OC)c(OC)c(OC)c3o2)cc1	/	/	/	/	/	17.7%
CCc1nn2c(=O)cc(COC(=O)c3ccc(NC(=O)c4cccs4)cc3)nc2s1	/	/	/	-0.7%	/	/
CCCC(=O)N1CCN(c2nc3ccc(F)cc3s2)CC1	/	/	/	10.7µM*	/	/
CC1CCN(C(=O)/C=C/c2ccc(C(C)(C)C)cc2)CC1	?	18.0%	?	15.1µM*	28.9%	21.5%
O=C(C1CCC1)N1CCc2cc(S(=O)(=O)N3CCN(c4ccccn4)CC3)ccc21	18.4µM*	-0.9%	-2.1%	-1.8%	-6.4%	-40.5%
Oc1ccc(/C=N/N=C/c2ccc(O)cc2)cc1	6.1%	-1.8%	3.6%	7.57µM*	-14.8%	-3.7%
COc1cc(/C=C2\NC(=S)N(C)C2=O)ccc1O	2.8%	-8.2%	8.7%	-9.4%	0.8%	-1.1%
CCN(CC)C(=O)Cn1c(SCCOc2ccc(Cl)cc2)nc2ccccc21	/	/	/	-8.2%	/	/
O=C(NC1CCCCC1)c1ccc2c(c1)sc1nc(-c3ccccc3)cn12	/	/	/	-11.4%	/	/
COc1ccc(Cl)cc1C1CC(=O)Nc2cc3c(cc21)OCCO3 (stereo not drawn)	/	/	/	-8.3%	/	-13.6%
CCC(=O)c1ccc(N2CCN(C(=O)c3cccs3)CC2)c(F)c1	?	?	12.0%	-7.9%	?	/
COc1nc(Nc2cccc([N+](=O)[O-])c2)nc(OC)n1	?	-0.3%	2.5%	-0.7%	-3.3%	-5.9%
Cc1cccc(NC(=O)CCc2c(C)nn(-c3ccc(N4CCCCC4)nn3)c2C)c1	?	?	8.7%	5.36µM*	?	/
Cc1ccc(S(=O)(=O)N2CCN(c3ccc([N+](=O)[O-])c(NCCN4CCOCC4)c3)CC2)cc1	?	-3.7%	-2.1%	-0.2%	1.1%	16.5%
C=CC[C@@H](CC(=O)N(CCO)Cc1ccccc1)C(=O)N[C@@H](C)COC(=O)[C@@H](CC=C)Cc1ccc(F)cc1	18.3µM*	/	-5.6%	/	/	/
COc1cc(C(=O)N2CCN(S(=O)(=O)c3ccc(C)cc3C)CC2)ccc1OCC(=O)N1CCOCC1	2.31µM*	3.8%	2.3%	2.5%	0.1%	/
COc1ccccc1Nc1nc(-c2ccc3c(c2)NC(=O)CO3)cs1	?	-3.6%	-5.1%	?	0.1%	-95.5%
COc1cccc(-c2nc(-c3ccccn3)no2)c1	?	?	1.9%	0.338µM*	0.112µM*	-75.2%
Cn1c(=O)cnc2cnc(Oc3ccccc3)nc21	/	/	/	/	/	-0.8%
